# Assay results from PubChem BioAssay (NCATS).
# Inconclusive results are not listed. Entries that show only a call come without a potency. Unmarked numbers belong to inactive results. Calls of active or inactive are those of the source. Calls follow the shape of the dose curve; as a rule, active = well fitted curve in the direction sought with a large enough effect; inconclusive = small, poorly fitted or top-dose-only effect, or another doubt; inactive = no such curve, though single readings can be large; an effect the other way counts as inactive or inconclusive.
# Tests used:
# [1] = biological target: Rap guanine nucleotide exchange factor 3 (Homo sapiens) (UniProt O95398); assay: Confirmatory qHTS for antagonist of cAMP-regulated guanine nucleotide exchange factor 3 (EPAC1) (AID 1645880); also: nearly all actives have a fitted effect of over 55% in size; also: potency is read from the fitted curve at half-maximal effect
# Summary of the method: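 Released BODIPY-GDP fluoresces less than Rap1-bound BODIPY-GDP; the signal is followed at 480/540 nm at 5-min intervals over 30 min, after 5 min at room temperature. Reactions contain 100 nM EPAC1, 250 nM RAP1B-BODIPY-GDP and 50 uM GDP; results are normalized to ATA and DMSO.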
# [2] = biological target: Rap guanine nucleotide exchange factor 3 (Homo sapiens) (UniProt O95398); assay: Confirmatory qHTS for agonist of cAMP-regulated guanine nucleotide exchange factor 3 (EPAC1) (AID 1645881);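 also: EPAC1 catalysed release of BODIPY-GDP from Rap1B seen as fluorescence loss; nearly all actives have a fitted effect of over 75% in size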
# [3] = biological target: Rap guanine nucleotide exchange factor 4 (Homo sapiens) (UniProt Q8WZA2); assay: Confirmatory qHTS for agonist of cAMP-regulated guanine nucleotide exchange factor 4 (EPAC2) (AID 1645884);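 also: nucleotide exchange releases bodipy-GDP from Rap1 and this lowers its fluorescence; nearly all actives have a fitted effect of over 65% in size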
# [4] = biological target: Rap guanine nucleotide exchange factor 4 (Homo sapiens) (UniProt Q8WZA2); assay: Confirmatory qHTS for antagonist of cAMP-regulated guanine nucleotide exchange factor 4 (EPAC2) (AID 1645885); also: nearly all actives have a fitted effect of over 25% in size
# [5] = biological target: Rap guanine nucleotide exchange factor 3 (Homo sapiens) (UniProt O95398); assay: Counterscreen qHTS for antagonist of cAMP-regulated guanine nucleotide exchange factor 3 (EPAC1) (AID 1645888)
# Summary of the method: (§1)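 Measured: fluorescence of BODIPY-GDP bound to Rap1B, which falls as exchange proceeds. Conditions include 50 uM competing GDP, 5 and 30 min reads, and a later cAMP challenge for antagonist detection.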
# [6] = biological target: Rap guanine nucleotide exchange factor 3 (Homo sapiens) (UniProt O95398); assay: Counterscreen qHTS for agonist of cAMP-regulated guanine nucleotide exchange factor 3 (EPAC1) (AID 1645889); also: nearly all actives have a fitted effect of over 40% in size
# Summary of the method: as §1
# Rap guanine nucleotide exchange factor 4 (Homo sapiens), sequence (Q8WZA2 whole entry, looked up): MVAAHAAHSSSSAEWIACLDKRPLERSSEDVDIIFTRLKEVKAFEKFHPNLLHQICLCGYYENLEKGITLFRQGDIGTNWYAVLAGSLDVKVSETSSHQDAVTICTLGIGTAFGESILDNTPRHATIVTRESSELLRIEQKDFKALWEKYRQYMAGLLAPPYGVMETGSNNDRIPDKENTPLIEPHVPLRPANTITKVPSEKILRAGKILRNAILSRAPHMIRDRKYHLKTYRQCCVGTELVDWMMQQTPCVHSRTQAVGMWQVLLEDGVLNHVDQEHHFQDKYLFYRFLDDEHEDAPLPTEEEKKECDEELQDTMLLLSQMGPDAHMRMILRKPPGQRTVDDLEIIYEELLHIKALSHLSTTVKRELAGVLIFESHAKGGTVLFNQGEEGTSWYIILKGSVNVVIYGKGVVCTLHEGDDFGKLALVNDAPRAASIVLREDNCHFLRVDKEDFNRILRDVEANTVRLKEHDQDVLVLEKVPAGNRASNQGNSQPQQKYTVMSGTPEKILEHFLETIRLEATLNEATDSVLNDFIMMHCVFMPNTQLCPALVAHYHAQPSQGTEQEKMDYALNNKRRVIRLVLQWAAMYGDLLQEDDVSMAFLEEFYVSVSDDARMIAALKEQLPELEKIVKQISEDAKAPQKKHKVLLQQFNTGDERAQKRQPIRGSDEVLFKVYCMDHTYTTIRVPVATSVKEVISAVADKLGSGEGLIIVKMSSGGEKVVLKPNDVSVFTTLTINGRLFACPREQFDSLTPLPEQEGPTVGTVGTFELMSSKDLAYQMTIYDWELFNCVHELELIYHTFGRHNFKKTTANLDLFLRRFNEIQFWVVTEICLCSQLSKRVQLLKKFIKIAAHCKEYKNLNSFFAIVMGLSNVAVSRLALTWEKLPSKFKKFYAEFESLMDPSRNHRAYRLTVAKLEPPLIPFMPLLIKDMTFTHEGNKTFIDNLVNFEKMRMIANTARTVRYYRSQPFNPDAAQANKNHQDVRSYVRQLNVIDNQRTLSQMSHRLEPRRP
# Rap guanine nucleotide exchange factor 3 (Homo sapiens), sequence (O95398 whole entry, looked up): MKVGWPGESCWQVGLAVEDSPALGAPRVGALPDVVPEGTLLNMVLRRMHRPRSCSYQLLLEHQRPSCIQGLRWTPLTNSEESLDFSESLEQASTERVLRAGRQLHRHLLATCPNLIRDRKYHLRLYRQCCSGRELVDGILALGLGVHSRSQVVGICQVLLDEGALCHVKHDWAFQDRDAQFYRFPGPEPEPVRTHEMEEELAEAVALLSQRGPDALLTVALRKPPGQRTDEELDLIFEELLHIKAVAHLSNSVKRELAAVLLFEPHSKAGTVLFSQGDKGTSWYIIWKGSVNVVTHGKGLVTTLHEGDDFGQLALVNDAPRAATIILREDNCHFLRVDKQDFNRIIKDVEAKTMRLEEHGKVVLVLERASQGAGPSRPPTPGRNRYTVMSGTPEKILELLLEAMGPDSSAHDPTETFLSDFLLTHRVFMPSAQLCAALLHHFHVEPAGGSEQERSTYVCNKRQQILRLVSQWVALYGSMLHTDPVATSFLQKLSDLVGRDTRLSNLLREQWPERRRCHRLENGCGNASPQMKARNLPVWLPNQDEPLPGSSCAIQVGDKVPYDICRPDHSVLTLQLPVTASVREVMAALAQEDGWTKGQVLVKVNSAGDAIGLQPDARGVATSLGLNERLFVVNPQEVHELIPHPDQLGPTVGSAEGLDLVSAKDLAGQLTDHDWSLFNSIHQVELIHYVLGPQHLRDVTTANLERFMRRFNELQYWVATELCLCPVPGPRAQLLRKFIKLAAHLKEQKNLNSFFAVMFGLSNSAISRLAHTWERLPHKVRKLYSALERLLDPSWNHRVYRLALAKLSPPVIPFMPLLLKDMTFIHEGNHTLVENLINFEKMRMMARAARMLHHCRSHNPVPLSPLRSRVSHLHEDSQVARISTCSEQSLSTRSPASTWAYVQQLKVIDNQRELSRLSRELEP
SMILES,Potency [1],Potency [2],Potency [3],outcome [4],Potency [5],Potency [6],Potency [4],activation [3],"activity change, negative = inhibition [5]",activation [6]
O=C(O)CCc1ccc(-c2ccccc2)n1-c1cccc(Br)c1,inactive,inactive,inactive,inactive; activator; fitted 0.0054 uM [at 12.7 µM],inactive,inactive,,,,
CC1CCN(C(=O)CSc2nnc(CN3CCOCC3)n2-c2ccccc2)CC1,inactive,inactive,inactive,,inactive,inactive,inactive,,,
CN(C(=O)COC(=O)/C=C/c1ccc2c(c1)OCO2)c1c(N)n(Cc2ccccc2)c(=O)[nH]c1=O,inactive,inactive,inactive,,inactive,inactive,inactive,,,
CCCCN1C(=O)C(O)(c2c[nH]c3ccccc23)c2cc(Br)ccc21 (stereo unspecified),inactive,inactive,inactive,,inactive,inactive,inactive,,,
CCOC(=O)N(C)c1c(CC)nc2c(OCc3ccc(OC(F)F)cc3)cccn12,inactive,inactive,inactive,,inactive,inactive,inactive,,,
COc1ccc(/C=C/C(=O)c2ccncc2)c2ccccc12,inactive,inactive,,,,,inactive,"-6.66% [at 17.1 µM, percent relative to cAMP agonist control]",-0.831% [at 30.8 µM],15.3% [at 30.8 µM]
N#C/C(=C\c1cn(Cc2ccc(C#N)cc2)c2ccccc12)C(=O)NCc1cccs1,inactive,inactive,,,,,inactive,"8.48% [at 17.1 µM, percent relative to cAMP agonist control]",7.4% [at 30.8 µM],15.9% [at 30.8 µM]
COc1ccc(OC)c(NC(=O)Cc2c(C(=O)O)n(C)c3ccc(C)cc23)c1,inactive,inactive,inactive,,inactive,inactive,inactive,,,
O=C(N/N=C/c1cc(Br)c(O)c(Br)c1)c1cc2c(ccc3ccccc32)o1,39.8 µM (active),inactive,,,,,inactive,"-5.24% [at 17.1 µM, percent relative to cAMP agonist control]",-6.71% [at 30.8 µM],1.28% [at 30.8 µM]
Cn1cc(C(=O)N/N=C/C2=C(N3CCOCC3)C(=C\c3ccccc3)/CC2)ccc1=O,inactive,inactive,,,,,inactive,"-0.586% [at 17.1 µM, percent relative to cAMP agonist control]",-15% [at 30.8 µM],5.8% [at 30.8 µM]
Cc1ccc(S(=O)(=O)N2CCCCC2)cc1C(=O)NCCC1=CCCCC1,inactive,inactive,inactive,,inactive,inactive,inactive,,,
CC(C)Cc1csc(NC(=O)c2ccc(F)cc2)c1C(=O)O,inactive,inactive,inactive,,inactive,inactive,inactive,,,
Cc1ccc(C(C)C)cc1OCC(=O)NC1CCCCCCC1,inactive,inactive,,,,,inactive,"-1.54% [at 17.1 µM, percent relative to cAMP agonist control]",-15.5% [at 30.8 µM],-2.78% [at 30.8 µM]
O=C(Nc1sc(-c2ccccc2)cc1C(=O)O)c1ccccc1,75.7 µM (active),inactive,inactive,,inactive,inactive,inactive,,,
COCCn1c(SCC(=O)c2ccccc2)nc2cc(C(=O)NC3CCCC3)ccc2c1=O,inactive,inactive,inactive,,inactive,inactive,inactive,,,
CCOC(=O)c1cnc2ccccc2c1Nc1cccc(OC)c1,inactive,inactive,inactive,inactive [at 12.7 µM],inactive,inactive,,,,
C#Cc1ccc([C@@H]2C=C(C(=O)NCc3nc4ccccc4[nH]3)O[C@H](OCC)[C@H]2CCCO)cc1,inactive,inactive,,,,,inactive,"7.11% [at 17.1 µM, percent relative to cAMP agonist control]",-6.31% [at 30.8 µM],30.9% [at 30.8 µM]
O=C(Nc1cccc(Cl)c1)OC1CCCCc2cccnc21 (stereo unspecified),inactive,inactive,,,,,inactive,"5.07% [at 17.1 µM, percent relative to cAMP agonist control]",-21.2% [at 30.8 µM],25.6% [at 30.8 µM]
COc1cccc(C(NC(C)=O)c2nc(-c3csc4ccccc34)cs2)c1 (stereo unspecified),inactive,inactive,,,,,inactive,"1.45% [at 17.1 µM, percent relative to cAMP agonist control]",-22.7% [at 30.8 µM],29.4% [at 30.8 µM]
Cn1c(=O)c2nc3ccc(NC(=O)C(F)(F)F)cc3nc2n(C)c1=O,84.9 µM (active),inactive,inactive,,inactive,inactive,inactive,,,
COC(=O)CSc1nc(C)cc(Oc2ccccc2)n1,inactive,inactive,inactive,,inactive,inactive,inactive,,,
